Assay [1] addresses Lysosomal acid glucosylceramidase (Homo sapiens) (UniProt P04062). Nature of the assay: Glucocerebrosidase-p2 (AID 348; in the data active means potency below about 10 µM; further: potency means the concentration at half of the fitted maximal effect). The settings on record: purified GBA, blue fluorogenic substrate, 40 min. Summed up: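 Normal human glucocerebrosidase (0.2 nM) with blue fluorogenic substrate (80 uM final) in citrate/phosphate pH 5.9 with 10mM sodium taurocholate, 0.01% tween-20; 40 min RT, NaOH/glycine stop; fluorescence Ex 365/Em 440; AC50 from a titration from 0.6 nM upwards.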

Assay [2] in a line: AP1 Signaling Pathway (AID 357).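 Further: ME-180 reporter cells stimulated with EGF at its EC50 level; on the % scale 0 is the no-effect control and ±100 the full control effect.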 The settings on record: ME-180 AP-1-bla reporter, EGF-induced, beta-lactamase ratio, 5 h; at 7.69 µM (top of the series) unless noted. The method, boiled down: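 Modulation of EGF-driven AP-1 transcription was assessed with a beta-lactamase reporter in ME-180 cells. Compound and EC50 EGF were co-incubated 5 hours at 37 °C before 2.5-hour CCF4 loading at room temperature and dual-emission reading.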

Assay [3] deals with Cytochrome P450 1A2 (Homo sapiens) (UniProt P05177). Nature of the assay: p450-cyp1a2 (AID 410; calls by dose curve; further: potency means the concentration at half of the fitted maximal effect;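 on activity change, negative = inhibition: -100% = full effect of reference inhibitor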). The following applies: recombinant CYP1A2, luciferin-ME demethylation, luminescence; series mostly up to 57 µM. The method, boiled down:
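Luminescent demethylation readout: Luciferin-ME (100uM, equal to Km) turned over by 20nM CYP1A2 for 60 min at room temperature after NADPH regeneration addition, following 10 min compound preincubation. Normalization used 57 uM furafylline as full inhibition.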

Assay [4] in a line: NFAT Signaling Pathway (AID 444).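 Further: carbachol stimulus at about its EC50 of 1 µM final; on the % scale 0 is the no-effect control and ±100 the full control effect.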 The following applies: Jurkat NFAT-bla M1, carbachol, beta-lactamase ratio, 5 h; at 7.69 µM (top of the series) unless noted. Summed up:
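Read-out: CCF4 FRET ratio (460 nm/530 nm) after 1 h RT dye loading, used for %activity and AC50 from titration series. Cells: Jurkat NFAT-β-lactamase/M1 line, treated with compound plus 1 uM carbachol for 5 h, 37 °C.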

The nature of assay [5]: Stat Signaling Pathway (AID 446).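 Further: ME-180 cervical cancer cells given 40 pM IL-6 alongside compound; SIE-controlled beta-lactamase reporter measured as 460/530 nm FRET emission ratio; on the % scale 0 is the no-effect control and ±100 the full control effect.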 The following applies: ME-180 (cervical carcinoma) SIE beta-lactamase reporter, IL-6 stimulated, 5 h; at 7.69 µM (top of the series) unless noted. The method, boiled down:
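Overnight-plated ME-180 cells bearing a STAT Inducible Element beta-lactamase reporter; 5 h co-exposure to compound and 40 pM IL-6; values normalized to 300 pM IL-6 and 125 nM JAK inhibitor controls.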

In assay [6] the target is Glucocorticoid receptor (Homo sapiens) (UniProt P04150). As to the kind of experiment: GR-EFC Redistribution (AID 451; calls by dose curve; further: potency means the concentration at half of the fitted maximal effect). The settings on record: CHO-K1 GR-EFC translocation, beta-gal luminescence, 2 h. Summed up: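 Translocation of GR-ED fusion to nuclear EA restores b-gal, read by luminescence after 1 h room-temperature detection. Engineered CHO-K1 biosensor cells, 1,000/well, exposed 2 h at 37 C to titrations up to 46 uM final.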

Assay [7] deals with Mitogen-activated protein kinase 10 (Mus musculus) (UniProt Q61831). Nature of the assay: JNK3 AlphaScreen Assay (AID 530).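 Further: kinase came from lysate of stimulated human HepG2 cells; signal reports phosphorylation of biotinylated GST-cJun 1-79 at Ser73 with 10 µM ATP; on the % scale 0 is the no-effect control and ±100 the full control effect.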 The settings on record: JNK3 lysate, c-Jun phosphorylation; series mostly up to 57.1 µM. Summed up:
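qHTS titrations with 15 min compound pre-incubation before adding ATP (10 uM final). Read-out: AlphaScreen of Ser73-phosphorylated biotin-GST-cJun using HepG2 lysate JNK3 activated by IL-1β and TNFα.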
Background: Alpha assays give light when donor and acceptor beads are brought close together.

Assay [8] addresses 3',5'-cyclic-AMP phosphodiesterase 4B (Homo sapiens) (UniProt Q07343). Nature of the assay: qHTS Assay for Inhibitors of PDE-IV (AID 607; active means well fitted activation curve with a large enough effect in the main read-out, with a control signal flat, not every such curve was filed as active; further: % of control where 0% means no effect). The following applies: HEK293 ACTOne CNG channel cells, membrane potential fluorescence; series mostly up to 22.9 µM. The method, boiled down:
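Live HEK293 cells with a modified cyclic nucleotide-gated (CNG) channel report intracellular cAMP via membrane-potential dye fluorescence (ex 535/em 590 nm). Endogenous PDE-IV was targeted. Compounds were tested at up to 22.9 uM final; RO 20-1724 100 uM served as control.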
A general note: In qHTS, concentration-response curves come from the screen itself.

The target of assay [9] is Cytochrome P450 3A4 (Homo sapiens) (UniProt P08684). As to the kind of experiment: qHTS Assay for Inhibitors and Substrates of Cytochrome P450 3A4 (AID 884; active means well fitted curve in the direction sought with a large enough effect; an effect the other way counts as inactive or inconclusive; further: nearly all actives have a fitted effect of over 50% in size; further: potency means the concentration at half of the fitted maximal effect). The settings on record: recombinant CYP3A4, Luciferin-PPXE luminescence; series mostly up to 57.1 µM. The method, boiled down: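 Luminescent readout of luciferin produced by CYP3A4 (20 nM) dealkylation of Luciferin-PPXE, 25 uM (its KM). NADPH-driven reaction ran 60 min at RT after 10 min compound preincubation; data scaled to 57 uM ketoconazole as 100% inhibition.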

For assay [10] the target is unchanged. As to the kind of experiment: qHTS Assay for Activators of Cytochrome P450 3A4 (AID 885; active means well fitted curve in the direction sought with a large enough effect; an effect the other way counts as inactive or inconclusive; further: nearly all actives have a fitted effect of over 65% in size; further: potency means the concentration at half of the fitted maximal effect). The settings on record: recombinant CYP3A4, Luciferin-PPXE luminescence, 60 min; series mostly up to 57.1 µM. The method, boiled down:
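Using 20nM recombinant human CYP3A4 in potassium phosphate (200mM), substrate Luciferin-PPXE at 25uM, luminescent luciferin detection followed a 60-min RT NADPH reaction; data scaled to 57 uM ketoconazole.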

Assay [11] in a line: Primary qHTS for small molecule stabilizers of the endoplasmic reticulum resident proteome: Secreted ER Calcium Modulated Protein (SERCaMP) assay (AID 1508630; active means well fitted curve in the direction sought with a large enough effect; an effect the other way counts as inactive or inconclusive; further: on the % scale 0 is the no-effect control and ±100 the full control effect). The following applies: SH-SY5Y GLuc-SERCaMP (Gaussia luciferase released on ER calcium loss) secretion, thapsigargin, luminescence; series mostly up to 38.4 µM. The method, boiled down: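 The SH-SY5Y reporter protocol was run at 3 concentrations up to 38.3 uM (primary) or 11 concentrations (follow-up): 16 h compound, 100 nM thapsigargin for 4 h, then extracellular luciferase luminescence.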

The target in assay [12] is Cytochrome P450 2D6 (Homo sapiens) (UniProt P10635). Nature of the assay: qHTS Assay for Inhibitors and Substrates of Cytochrome P450 2D6 (AID 891; active means well fitted curve in the direction sought with a large enough effect; an effect the other way counts as inactive or inconclusive; further: potency means the concentration at half of the fitted maximal effect; nearly all actives have a fitted effect of over 60% in size). The following applies: recombinant CYP2D6, luciferin-ME EGE luminescence; series mostly up to 57.1 µM. Summed up: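 Luminescent read-out of luciferin formed by 5 nM human CYP2D6 demethylating 30 uM Luciferin-ME EGE (Km level) over 60 min at room temperature after NADPH regeneration addition. Data normalized to full inhibition by 1.43 uM quinidine.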

Experimental findings from PubChem BioAssay (NCATS) are described below.

Values without a mark were called inactive. Inconclusive results are not listed. The source made the active and inactive calls. Unless noted, the call rests on the fitted dose curve; in most records, active means well fitted curve in either direction with a large enough effect (not every such curve was filed as active); inconclusive means small, poorly fitted or top-dose-only effect, or another doubt; inactive means flat fitted curve, though single readings scatter. Some results are limits rather than exact numbers.

Chain of Lysosomal acid glucosylceramidase (Homo sapiens) (P04062 whole entry, looked up): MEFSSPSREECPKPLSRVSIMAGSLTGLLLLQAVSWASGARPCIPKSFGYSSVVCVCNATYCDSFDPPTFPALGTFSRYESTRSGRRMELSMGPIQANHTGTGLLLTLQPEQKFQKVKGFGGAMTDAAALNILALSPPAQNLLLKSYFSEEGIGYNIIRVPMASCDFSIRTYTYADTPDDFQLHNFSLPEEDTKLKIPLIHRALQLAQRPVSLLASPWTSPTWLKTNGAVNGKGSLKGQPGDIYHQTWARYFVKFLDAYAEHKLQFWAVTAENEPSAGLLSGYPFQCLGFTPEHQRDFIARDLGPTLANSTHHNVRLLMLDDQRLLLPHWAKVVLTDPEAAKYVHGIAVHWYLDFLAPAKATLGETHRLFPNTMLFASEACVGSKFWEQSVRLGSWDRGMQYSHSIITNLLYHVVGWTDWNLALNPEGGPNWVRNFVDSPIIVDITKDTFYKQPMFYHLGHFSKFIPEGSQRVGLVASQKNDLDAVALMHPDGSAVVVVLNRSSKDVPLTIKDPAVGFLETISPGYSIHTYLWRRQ
Chain of Cytochrome P450 3A4 (Homo sapiens) (P08684 whole entry, looked up): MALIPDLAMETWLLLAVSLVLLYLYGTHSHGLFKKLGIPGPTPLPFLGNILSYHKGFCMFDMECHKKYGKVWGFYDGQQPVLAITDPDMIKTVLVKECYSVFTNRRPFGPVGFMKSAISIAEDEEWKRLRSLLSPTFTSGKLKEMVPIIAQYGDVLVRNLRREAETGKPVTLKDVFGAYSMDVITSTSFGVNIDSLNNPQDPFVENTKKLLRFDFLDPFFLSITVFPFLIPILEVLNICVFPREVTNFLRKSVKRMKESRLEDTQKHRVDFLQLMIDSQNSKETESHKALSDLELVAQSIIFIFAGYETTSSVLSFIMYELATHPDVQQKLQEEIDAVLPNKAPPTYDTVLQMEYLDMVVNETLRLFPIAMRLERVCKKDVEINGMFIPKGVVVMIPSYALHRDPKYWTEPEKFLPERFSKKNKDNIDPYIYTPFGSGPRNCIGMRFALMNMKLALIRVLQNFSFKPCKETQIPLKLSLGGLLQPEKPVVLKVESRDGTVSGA
Chain of Cytochrome P450 1A2 (Homo sapiens) (P05177 whole entry, looked up): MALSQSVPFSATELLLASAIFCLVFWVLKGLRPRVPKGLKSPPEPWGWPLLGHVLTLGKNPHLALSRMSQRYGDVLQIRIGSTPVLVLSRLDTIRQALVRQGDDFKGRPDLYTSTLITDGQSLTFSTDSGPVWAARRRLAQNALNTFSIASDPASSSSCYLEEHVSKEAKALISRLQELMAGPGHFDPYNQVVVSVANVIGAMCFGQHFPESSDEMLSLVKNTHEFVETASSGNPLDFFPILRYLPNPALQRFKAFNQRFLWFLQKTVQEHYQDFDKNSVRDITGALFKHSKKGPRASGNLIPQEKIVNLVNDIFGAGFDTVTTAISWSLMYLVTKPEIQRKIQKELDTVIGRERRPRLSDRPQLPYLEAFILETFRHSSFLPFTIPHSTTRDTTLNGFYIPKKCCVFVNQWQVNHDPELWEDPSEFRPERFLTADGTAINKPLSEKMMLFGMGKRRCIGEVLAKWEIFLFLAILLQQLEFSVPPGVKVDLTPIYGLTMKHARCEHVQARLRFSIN
Chain of 3',5'-cyclic-AMP phosphodiesterase 4B (Homo sapiens) (Q07343 whole entry, looked up): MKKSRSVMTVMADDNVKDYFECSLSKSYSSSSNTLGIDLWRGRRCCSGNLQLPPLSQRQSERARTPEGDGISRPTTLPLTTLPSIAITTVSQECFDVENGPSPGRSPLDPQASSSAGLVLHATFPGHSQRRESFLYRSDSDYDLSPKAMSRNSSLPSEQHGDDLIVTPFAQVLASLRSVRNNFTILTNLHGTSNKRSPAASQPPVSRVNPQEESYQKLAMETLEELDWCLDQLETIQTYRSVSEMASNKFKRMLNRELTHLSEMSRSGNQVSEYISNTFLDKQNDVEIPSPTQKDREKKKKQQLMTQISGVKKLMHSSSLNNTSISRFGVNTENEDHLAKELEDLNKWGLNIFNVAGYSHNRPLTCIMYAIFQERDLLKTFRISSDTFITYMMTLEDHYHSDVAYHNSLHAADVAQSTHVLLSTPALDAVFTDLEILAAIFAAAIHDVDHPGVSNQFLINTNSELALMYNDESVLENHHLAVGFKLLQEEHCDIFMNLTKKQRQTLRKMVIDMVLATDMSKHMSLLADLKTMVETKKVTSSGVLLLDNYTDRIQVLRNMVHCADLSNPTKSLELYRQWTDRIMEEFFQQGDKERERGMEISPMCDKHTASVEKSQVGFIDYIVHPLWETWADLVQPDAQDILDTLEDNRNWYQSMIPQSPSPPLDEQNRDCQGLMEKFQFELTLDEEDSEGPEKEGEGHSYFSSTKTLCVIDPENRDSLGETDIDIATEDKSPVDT
Chain of Glucocorticoid receptor (Homo sapiens) (P04150 whole entry, looked up, the tested form may be a part): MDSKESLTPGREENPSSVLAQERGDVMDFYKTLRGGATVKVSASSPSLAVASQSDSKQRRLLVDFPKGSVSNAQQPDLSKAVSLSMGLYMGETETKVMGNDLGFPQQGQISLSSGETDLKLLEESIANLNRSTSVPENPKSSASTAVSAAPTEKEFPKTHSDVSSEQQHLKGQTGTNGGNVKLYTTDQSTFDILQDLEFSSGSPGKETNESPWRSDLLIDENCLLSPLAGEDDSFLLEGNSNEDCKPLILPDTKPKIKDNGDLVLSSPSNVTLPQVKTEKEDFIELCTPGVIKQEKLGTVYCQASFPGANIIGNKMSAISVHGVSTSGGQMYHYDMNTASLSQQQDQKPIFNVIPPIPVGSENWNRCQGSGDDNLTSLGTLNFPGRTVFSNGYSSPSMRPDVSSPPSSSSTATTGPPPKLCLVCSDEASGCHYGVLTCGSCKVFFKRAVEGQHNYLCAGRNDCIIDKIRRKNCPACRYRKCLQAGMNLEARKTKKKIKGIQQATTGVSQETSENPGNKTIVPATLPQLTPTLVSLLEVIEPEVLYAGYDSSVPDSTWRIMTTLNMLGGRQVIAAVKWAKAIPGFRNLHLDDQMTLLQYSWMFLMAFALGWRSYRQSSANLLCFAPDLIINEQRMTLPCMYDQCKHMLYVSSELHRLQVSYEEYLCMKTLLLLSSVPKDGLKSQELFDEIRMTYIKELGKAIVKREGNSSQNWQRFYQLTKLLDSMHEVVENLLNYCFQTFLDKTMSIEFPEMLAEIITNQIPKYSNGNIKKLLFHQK
Chain of Cytochrome P450 2D6 (Homo sapiens) (P10635 whole entry, looked up): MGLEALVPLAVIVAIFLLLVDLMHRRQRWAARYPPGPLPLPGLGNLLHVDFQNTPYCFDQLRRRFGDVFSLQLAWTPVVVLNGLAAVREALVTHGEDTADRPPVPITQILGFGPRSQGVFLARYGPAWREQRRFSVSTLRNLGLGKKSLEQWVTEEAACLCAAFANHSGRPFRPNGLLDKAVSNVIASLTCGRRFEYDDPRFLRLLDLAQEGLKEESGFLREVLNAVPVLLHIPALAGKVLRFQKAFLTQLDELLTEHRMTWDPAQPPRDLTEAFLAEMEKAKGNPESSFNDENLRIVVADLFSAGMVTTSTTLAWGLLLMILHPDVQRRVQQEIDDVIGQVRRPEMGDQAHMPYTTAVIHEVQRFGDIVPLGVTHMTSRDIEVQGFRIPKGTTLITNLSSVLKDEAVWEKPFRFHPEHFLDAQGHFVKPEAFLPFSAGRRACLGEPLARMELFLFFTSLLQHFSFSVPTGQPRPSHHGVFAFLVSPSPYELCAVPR

Take `O=S(=O)(c1ccccc1)N1CCC2(CCCN(c3cccc(-c4ccccc4)c3)C2)CC1`: the Potency in assay [1] was over 11.4 µM; in assay [6], over 46 µM; in [9], 3.98 µM (active). The activity change, negative = inhibition in [2] is 7.43%; in assay [4], -13.9%. Besides, the Potency entry in [3], in assay [7], in assay [8] and in assay [10] was “inactive” in each case. For the same compound, in assay [5], the activity, negative = inhibition is -0.269%. Also, the outcome in [11] was inactive.
As for `O=S(=O)(c1ccccc1)N1CCC2(CC1)CN(C(c1ccccc1)c1ccccc1)C2`, the Potency in [1] was over 11.4 µM; in assay [6], over 46 µM; in assay [10], 3.16 µM (active); in assay [12], 2.51 µM (active). Moreover, the activity change, negative = inhibition in assay [2] was 15.1%; in [4], -14.8%. Besides, the Potency result in [3], in [7], in [8] and in assay [9] was “inactive” each time. Also, the activity, negative = inhibition in [5] is -6.71%. For the same compound, in assay [11], the result was inactive.
Take `O=C(Nc1cccc(F)c1)N1CC[C@@]2(CCCN(C(=O)c3cnccn3)C2)C1`: the values for the Potency in [1] and in assay [6] were over 11.4 µM and over 46 µM, respectively. The activity change, negative = inhibition in assay [2] is 4.63%; in assay [4], 12.9%. Moreover, the Potency entry in [3], in assay [7], in assay [8] and in [10] was “inactive” in each case. In addition, in assay [5], the activity, negative = inhibition is 2.65%. For the same compound, the result in [11] was inactive.
Take `COc1ccc(NC(=O)N2CC3(CCN(C(=O)c4ccncc4)CC3)C2)cc1`: the Potency in assay [1] is over 11.4 µM; in assay [6] it was over 46 µM. For the same compound, the activity change, negative = inhibition in assay [2] is 0.578%; in assay [4] it was 10.9%. Besides, the Potency result in assay [3], in assay [7], in assay [8] and in assay [10] was “inactive” in each case. Further, in assay [5], the activity, negative = inhibition is 6.73%. Besides, the result in assay [11] was inactive.
Take `Cc1noc(C)c1C(=O)N1CCC[C@@]2(CCN(Cc3nccs3)C2)C1`: the figures for the Potency in assay [1] and in [6] were over 11.4 µM and over 46 µM, respectively. The activity change, negative = inhibition in assay [2] is -0.7%; in assay [4], 9.88%. Further, the Potency result in assay [3], in assay [7], in [8] and in assay [10] was “inactive” throughout. In addition, in assay [5], the activity, negative = inhibition is -7.79%. The outcome in [11] was inactive.
Turning to `O=C(Oc1ccccc1)N1CCC2(CC1)CN(c1ncccn1)C2`, the Potency in [1] is over 11.4 µM; in assay [3], 25.1 µM (active); in assay [6], over 46 µM; in assay [10], 15.8 µM (active). The figures for the activity change, negative = inhibition in assay [2] and in assay [4] were -11.2% and -7.82%, respectively. In addition, the activity, negative = inhibition in [5] was -0.184%. In addition, the Potency entry in assay [7], in assay [8] and in [9] was “inactive” each time. The outcome in assay [11] was inactive.
On to `CC(C)NC(=O)N1CCCC2(CCN(C(=O)c3csnn3)CC2)C1`, for which the figures for the Potency in [1] and in assay [6] were over 11.4 µM and over 46 µM, respectively. In addition, the results for the activity change, negative = inhibition in [2] and in [4] were 3.46% and -7.86%, respectively. Besides, the Potency result in assay [3], in assay [7], in assay [8] and in assay [10] was “inactive” each time. The activity, negative = inhibition in assay [5] is 2.78%. Also, the result in [11] was inactive.
